The full ranking holds about 18,000 sequences; the median of “log2 normalized intensity” is about 0.36, and the highest 2% start at about 7.3. This is one part of a sample in which the highest values are shown more often than they occur.
biological target: T1, HNF4alpha8 (COS-7 nuclear extract) (Homo sapiens, UniProt P41235-5 1-452); assay: protein-binding microarray; COS-7 nuclear extract on double-stranded Agilent 4x180k PBM; binding buffer, salt, pH and temperature not given in the material; high values mean tight binding; details: chain copies: 2; label: 3' end of strand 1 on the slide; dsDNA, one strand shown
T1 sequence: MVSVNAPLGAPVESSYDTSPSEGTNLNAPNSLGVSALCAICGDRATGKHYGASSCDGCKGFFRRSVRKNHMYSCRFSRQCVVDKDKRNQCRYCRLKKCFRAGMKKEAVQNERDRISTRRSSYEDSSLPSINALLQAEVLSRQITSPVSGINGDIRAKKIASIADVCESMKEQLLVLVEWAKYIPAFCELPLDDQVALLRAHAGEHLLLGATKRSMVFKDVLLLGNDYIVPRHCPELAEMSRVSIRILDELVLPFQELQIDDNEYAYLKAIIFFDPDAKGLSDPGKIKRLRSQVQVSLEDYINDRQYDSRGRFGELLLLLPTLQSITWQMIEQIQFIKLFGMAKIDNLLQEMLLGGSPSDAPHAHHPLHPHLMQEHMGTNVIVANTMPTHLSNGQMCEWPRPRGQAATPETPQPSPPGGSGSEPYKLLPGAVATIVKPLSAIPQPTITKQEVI
Outline: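 A custom Agilent SurePrint G3 4x180k array, spotted in quadruplicate with ~44,000 test sequences as ~60-nt oligonucleotides made double-stranded, was incubated with nuclear extracts. The extracts came from COS-7 cells transiently transfected by CaPO4 with a human HNF4α isoform expression vector. Bound HNF4α was imaged on an Agilent G2565CA scanner at 2-µm resolution, and the binding signal was taken as Agilent software's background-corrected, normalized gProcessedSignal.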

Row | Sequence | binding signal [log2 normalized intensity]
1 | GGGTAACTGACCTTGTTGCCCACCCCCCAAGCCTAGGGAGATTAGAGTATCGGTCGA | 5.8
2 | TGGACTTTGCACTAAAAGCCATGAGAAGGTGCCTAGGGAGATTAGAGTATCGGTCGA | 5.41
3 | AAAAGGATGCTAGGTTTGTGAGTCCAAAGGGCCTAGGGAGATTAGAGTATCGGTCGA | 5.08
4 | GACCTTTATATGTCCACCTTATCTAATGCCGCCTAGGGAGATTAGAGTATCGGTCGA | 2.22
5 | CACTATCACCAGGATGGGCCATGACCTTTAGCCTAGGGAGATTAGAGTATCGGTCGA | 4.97
6 | TTGAAGAAATGGTGGACTTTGTAGCTCAAAGCCTAGGGAGATTAGAGTATCGGTCGA | 4.79
7 | TTCTTCCTGTTTGACCTTCGAACCCTTGCCGCCTAGGGAGATTAGAGTATCGGTCGA | 9.64
8 | GGACTTGGGACTTTCGAGTTAATGCTGGAGGCCTAGGGAGATTAGAGTATCGGTCGA | 3.2
9 | CATCTTTGAGCTGGATGACCTTTGTCCTGGGCCTAGGGAGATTAGAGTATCGGTCGA | 9.19
10 | TATTAGGCAAAAGAGATAGCGAGAAGGCAGGCCTAGGGAGATTAGAGTATCGGTCGA | -0.999
11 | TGGCTGGGCCCTGACCTCAAGTGACCTTTGGCCTAGGGAGATTAGAGTATCGGTCGA | 7.77
12 | GGGACTAGCCTTATCTCAGATGAGACTTTGGCCTAGGGAGATTAGAGTATCGGTCGA | 2.03
13 | ACACACAATAAGGACTTTGGACCGTCTTGTGCCTAGGGAGATTAGAGTATCGGTCGA | 8.19
14 | ACTGCCCGCTGGCCTCCCCATCCTCATGACGCCTAGGGAGATTAGAGTATCGGTCGA | 2.93
15 | AATGGAGTTTGGTTTAAAGTTCAAGTCATAGCCTAGGGAGATTAGAGTATCGGTCGA | 2.74
16 | CCTTTGCACCAGAGATAATATGCTTACTTAGCCTAGGGAGATTAGAGTATCGGTCGA | 0.614
17 | AAACCTCCCCCAAACCAAAGAGAAATGGTGGCCTAGGGAGATTAGAGTATCGGTCGA | 3.41
18 | GACTCATCTCCAAACGAGACTTTGGACTTTGCCTAGGGAGATTAGAGTATCGGTCGA | 9.58
19 | CATCTTTGAAGAGCACAGGGTCAGCAGATCGCCTAGGGAGATTAGAGTATCGGTCGA | 1.59
20 | TAGAAGCAGTGGGACAAAGGTCACAGGAAAGCCTAGGGAGATTAGAGTATCGGTCGA | 5.05
21 | TTCTGCCCCTTGCTCCTGCTTGCTGGCTTTGCCTAGGGAGATTAGAGTATCGGTCGA | 1.35

Row | Sequence | binding signal [log2 normalized intensity]
22 | ATGGGATGACCTTTGAGCAATAGGAAATGGGCCTAGGGAGATTAGAGTATCGGTCGA | 4.79
23 | GCACATGGCATGATCCCTGACTCATAGCTCGCCTAGGGAGATTAGAGTATCGGTCGA | -0.946
24 | GGTGAACTTTGAGACTATCCTTGGACCGCAGCCTAGGGAGATTAGAGTATCGGTCGA | 3.32
25 | ATGTCTCCAGAAACCAACCTTTGATCATTCGCCTAGGGAGATTAGAGTATCGGTCGA | 5.75
26 | ATTCCCCGACTCCTGGGTGTGAGATAAGGCGCCTAGGGAGATTAGAGTATCGGTCGA | 0.0557
27 | AGTCTTGAGTCCCAAAGTCCAAAGGCAGTCGCCTAGGGAGATTAGAGTATCGGTCGA | 3.61
28 | CCACTGCGACCTTTGCCCTCCCTAAATCCAGCCTAGGGAGATTAGAGTATCGGTCGA | 7.84
29 | ATCCCGTGGACTTTGCCTGCCCATCCCGTGGCCTAGGGAGATTAGAGTATCGGTCGA | 4.23
30 | TATGTGCTCACTCCTGGGACAAGGACTTTGGCCTAGGGAGATTAGAGTATCGGTCGA | 3.11
31 | GAATTTGGACTTTGCACTAAAAGCCATGAGGCCTAGGGAGATTAGAGTATCGGTCGA | 6.28
32 | GTGAGGGAGGAGACTTTGACCTCTGCTAGGGCCTAGGGAGATTAGAGTATCGGTCGA | 6.12
33 | CTCCAACTGCTCCTCTTCAACTGATTCTTGGCCTAGGGAGATTAGAGTATCGGTCGA | -0.845
34 | AGGTCATGCATAGAAGTATGTCTGGGATTTGCCTAGGGAGATTAGAGTATCGGTCGA | 0.935
35 | ATTACCAATGAGAAACCTCAAAGGTTAGGGGCCTAGGGAGATTAGAGTATCGGTCGA | 0.852
36 | TGAGGGGACAAAGTTCGTGGAAAGTGGAAGGCCTAGGGAGATTAGAGTATCGGTCGA | 3.11
37 | TAACTCCTTTGTGTGAATCGACCTTTAGCAGCCTAGGGAGATTAGAGTATCGGTCGA | 6.42
38 | TAGGCATTGTCTTGAAAGATAAAGTGTCTCGCCTAGGGAGATTAGAGTATCGGTCGA | 1.48
39 | CACAAATTGGAGAGCATCTTGGACTTGGGAGCCTAGGGAGATTAGAGTATCGGTCGA | 3.16
40 | TGACAAGCAAACACAAACTATGACCTTTGAGCCTAGGGAGATTAGAGTATCGGTCGA | 9.22
41 | TCAGGGGTCAATGTGCACATTCGAAGTTTTGCCTAGGGAGATTAGAGTATCGGTCGA | 4.86
42 | GACATAACACAGGTGACCTTTGCTCCGGTTGCCTAGGGAGATTAGAGTATCGGTCGA | 7.92

Row | Sequence | binding signal [log2 normalized intensity]
43 | TTCTTTTTTTTTTTTTTTTTTTTTTGAGATGCCTAGGGAGATTAGAGTATCGGTCGA | 3.08
44 | CTTCCAAGGCTGCAAGCAAACCTGCCCTTTGCCTAGGGAGATTAGAGTATCGGTCGA | 4.57
45 | CTTGACTTTGGACTTTCAAAAGTTAAGGTCGCCTAGGGAGATTAGAGTATCGGTCGA | 3.98
46 | TCTTTGATTAGGAAAGGGAACTCCCTGACCGCCTAGGGAGATTAGAGTATCGGTCGA | 0.445
47 | CCCTGCCTGACCTGCCCTTTGTCCCTCCTGGCCTAGGGAGATTAGAGTATCGGTCGA | 5.06
48 | CATACTTCTTCCTGTTTGACCTTCGAACCCGCCTAGGGAGATTAGAGTATCGGTCGA | 10.1
49 | CCTTTTTGGAATGTGTTTGCATGACTCATAGCCTAGGGAGATTAGAGTATCGGTCGA | 1.5
50 | AGGTCGCAAGCACTGGCTCTGGGGTCAAAGGCCTAGGGAGATTAGAGTATCGGTCGA | 4.08
51 | AGAGTTAGGGCCTTGCTATGGAGTGGACTTGCCTAGGGAGATTAGAGTATCGGTCGA | 3.91
52 | CTCCTGACCTTTGGACTTGATAGAGTTTAAGCCTAGGGAGATTAGAGTATCGGTCGA | 8.25
53 | GCCCCAGCTCGCTCAGCTGGTTGCCCCTTTGCCTAGGGAGATTAGAGTATCGGTCGA | 4.47
54 | CCTGCATATCCTGACTGCTGACCTTTAAGCGCCTAGGGAGATTAGAGTATCGGTCGA | 5.56
55 | GGCTGATGACCTTTGACTGAGATGGGAGCAGCCTAGGGAGATTAGAGTATCGGTCGA | 4.58
56 | TACCCCTGTGGTTGACCTTTAGTCTCTAGCGCCTAGGGAGATTAGAGTATCGGTCGA | 7.47
57 | GAGGTCTGGACCCTTGGCACTTTCACGATAGCCTAGGGAGATTAGAGTATCGGTCGA | 1.79
58 | TGCAGCCCTGCCACTCTTTTTTAGACTTTGGCCTAGGGAGATTAGAGTATCGGTCGA | 4.39
59 | TGTGGGTTCAAATCCATTCAGCAGCGTGTAGCCTAGGGAGATTAGAGTATCGGTCGA | -0.128
60 | CTGGTGTAGTGGGGAGGGCATGGACTTTGGGCCTAGGGAGATTAGAGTATCGGTCGA | 6.38
61 | AAGATCATTCCAGGAATGTTCAAGAAGTTCGCCTAGGGAGATTAGAGTATCGGTCGA | 0.0918
62 | CATGGACTTTGAACCAAGATATGCTAACATGCCTAGGGAGATTAGAGTATCGGTCGA | 5.27
63 | CTCTTTAGGCTGGACTCTGACCCATTCCTTGCCTAGGGAGATTAGAGTATCGGTCGA | 5.82

— PMC10726135, “HNF4α isoforms regulate the circadian balance between carbohydrate and lipid metabolism in the liver”
